Compound activity from PubChem BioAssay.
Shiga inhibitor: inhibitors of Shiga toxin in Vero cells | inhibition, % at 38.7 µM | 290,000 compounds, 9.2% hits | Vero cells, Shiga toxin protein synthesis inhibition reporter; in the data active = inhibition mostly above about 28%, no sharp cut-off; inactive = mostly below about 43%
Pf growth 48h: P. falciparum growth inhibition at 48 hours (one generation). P. falciparum luciferase growth in erythrocytes, 48 h. Potency, µM (doses to about 28.7 µM), most hits filed as inhibitors. 310,000 compounds, 5.9% hits. AID 504832
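First compound was added to culture medium, then infected red cells at 0.1% parasitemia and 2% hematocrit (final). After incubation at 37 C under 5% CO2, luciferase detection reagent was dispensed and light output recorded.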
Marburg entry inh: inhibitors of Marburg virus binding or cell entry; Marburg virus pseudotyped entry inhibition, cell reporter; Potency, µM (highest dose often 37.8 µM), hits mostly inhibitors; 300,000 compounds, 1.8% hits; AID 540276; calls by dose curve; tested in HEK293 cells
LASV entry inh: inhibitors of Lassa virus binding or cell entry; Lassa virus pseudotype entry inhibition, cell reporter; AID 540256; Potency, µM (top dose mostly 37.9 µM), most hits filed as inhibitors; 300,000 compounds, 1.2% hits; calls by dose curve; tested in HEK293 cells; note: nearly all actives have a fitted effect of over 50% in size
Pf growth 96h: P. falciparum growth inhibition at 96 hour, primary screen for plastid delayed-death inhibitors | P. falciparum luciferase reporter growth, 96 h | Potency, µM (titrated, usually from 28.7 µM), usual class: inhibitors | 320,000 compounds, 6.9% hits | AID 504834
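Compounds incubated with erythrocytes infected by luciferase-expressing P. falciparum (2% hematocrit, 0.05% parasitemia final) for 96 hours, 37 C in 5% CO2. Growth inhibition scored as decreased luciferase luminescence.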
Cycloheximide cs: affects cycloheximide protein synthesis inhibition readout, counter-screen. max response, %. 300,000 compounds, 12% hits. cell reporter, cycloheximide protein synthesis inhibition counterscreen; in the data active = max response mostly above about 13%, no sharp cut-off; inactive = mostly below about 14%; note: read at 38.3 µM for the half of the compounds with a filed dose
Hits are given with their value; . = inactive; ? = inconclusive; / = no result given; + = active, no number; [ ] = remark or other dose. A selection: hits, their analogues and other compounds. The true share with any hit is near 19%. Unless noted, calls come from the whole dose curve; as a rule, active = well fitted inhibition curve with a large enough effect; inconclusive = small, poorly fitted or top-dose-only effect, or another doubt; inactive = no such curve, though single readings can be large or run the other way.

SMILES | Shiga inhibitor | Pf growth 48h | Marburg entry inh | LASV entry inh | Pf growth 96h | Cycloheximide cs
O=C(Nc1ccnn1C1CCN(C2CCC2)CC1)c1ccccc1 | . | . | . | . | 12µM | .
CCOc1ccc(OCCSc2nnnn2C2CCCCC2)cc1 | . | . | ? | . | 10µM | .
CC(C)c1nnc(NC(=O)COc2ccc3ccccc3c2)s1 | . | . | . | . | . | .
N#C/C(=C\c1ccncc1)c1nc2ccccc2[nH]1 | 106 | . | . | . | . | 32
CCC(=O)NNc1nc2c(F)cccc2s1 | . | . | . | . | . | .
COc1ccc2oc(=N)c(C(=O)Nc3ccccc3)cc2c1 | 85 | . | ? | . | / | 39
O=C(NCCC1=CCCCC1)C1CCC(CNc2c(N3CCCC3)c(=O)c2=O)CC1 (stereo unspecified) | . | ? | . | . | ? | .
CCOC(=O)N1CCC(=NNc2nc(C)cc(=O)[nH]2)CC1 | 42 | . | / | / | ? | .
CCOC(=O)c1ccc(CNCc2ccccc2)cc1 | 50 | . | . | ? | . | 29
COc1ccc(Nc2ncnc3scc(-c4ccc(OC)cc4)c23)cc1 | . | . | 7.3µM | ? | 9.3µM | .
Cc1ccc(C)c(C(=O)CSc2n[nH]c(C(C)C)n2)c1 | . | . | . | . | . | .
CN(Cc1ccccc1)C(=O)C(C(=O)c1ccc(F)cc1)n1cc(Cl)ccc1=O (stereo unspecified) | 48 | . | / | / | ? | 41
COc1ccc(C(=O)Nc2cccc(-c3cc4ccccc4oc3=O)c2)cc1[N+](=O)[O-] | . | 13µM | ? | ? | . | .
COc1ccc(-c2nc3ccc([N+](=O)[O-])cc3o2)cc1 | + | . | ? | . | . | 39
CC1CN(C(=O)C(c2ccccc2)c2ccccc2)CC(C)O1 (stereo unspecified) | . | / | . | . | ? | .
Cc1ccc(S(=O)(=O)c2cnc3cc(C)nn3c2N)cc1 | . | . | . | . | 5.9µM | .
O=c1c(O)c(-c2cccs2)oc2ccccc12 | . | . | . | . | . | 17.7
CCn1c(SCC(=O)Nc2ccc(S(N)(=O)=O)cc2)nnc1-c1ccccc1OC | . | . | . | . | . | .
CC(c1cc2ccccc2s1)N(O)C(N)=O (stereo unspecified) | . | . | / | / | 0.38µM | .
CN(C)CCOC(=O)C12CC3CC(C1)CC(C(=O)OCCN(C)C)(C3)C2 | . | . | . | . | . | .
CCCOc1ccc(-c2nnc(-c3cccs3)o2)cc1 | 107 | . | . | 2µM | ? | 51
c1cc(-c2sc(-c3ccncc3)c(-c3ccncc3)c2-c2ccncc2)ccn1 | . | ? | ? | . | . | .
CCOC(=O)C1=C(CNCc2ccc(Cl)cc2)NC(=O)NC1c1ccccc1 (stereo unspecified) | / | / | . | . | / | /
CC(C)C(=O)Nc1nnc(NC(=S)Nc2ccccc2)s1 | 68 | . | . | . | 12µM | 34
CN1CCN(C(=O)/C=C/c2ccc([N+](=O)[O-])o2)CC1 | 29 | 12µM | / | / | ? | 19
SMILES | Shiga inhibitor | Pf growth 48h | Marburg entry inh | LASV entry inh | Pf growth 96h | Cycloheximide cs
CCOC(=O)C1=C(C)N(C)C(=O)NC1c1c(OC)ccc2ccccc12 (stereo unspecified) | . | . | ? | ? | . | .
COC(=O)CNC(=O)C1CCN(c2nc(C)cc(C)n2)CC1 | . | . | . | . | . | .
COc1ccc(C(CNC(=O)c2cccc(S(=O)(=O)N3CCCCC3)c2)N2CCCC2)cc1 (stereo unspecified) | / | ? | / | / | 10.4µM | /
CCOC(=O)CSc1nc2cc(OC)ccc2cc1C#N | 116 | . | ? | ? | . | 22
O=C(N/N=C\C=C\c1ccc2c(c1)OCO2)c1ccc(F)cc1 | . | ? | . | . | . | .
CC1=NOC(=O)/C1=C\c1ccc(-c2ccccc2Br)o1 | . | . | / | / | 15µM | .
O=C(CC1CCCCC1)NCCCN1CCOCC1 | . | . | . | . | .[5.75 µM] | .
Oc1c(Br)cc(Br)cc1/C=N/c1nc2c(s1)CCCC2 | / | / | . | . | / | /
S=C(Nc1ccccc1)Nc1ccc2cn[nH]c2c1 | 55.1 | . | / | / | . | 46.1
Cc1ccc(N(CC(=O)NC(C)C)C(=O)CCC(=O)Nc2nccs2)cc1 | . | . | / | / | . | .
COc1ccc(-c2nn(CC(=O)NCc3ccccc3)c3c2cnc2ccc(F)cc23)cc1 | / | / | / | . | / | /
O=C(CCc1c[nH]c2ccccc12)NCc1ccco1 | . | . | . | . | . | .
O=C1/C(=C\c2ccc(O)c(O)c2)N=C2CCCCCN12 | 106 | . | . | . | . | 17
O=C(NCCN1CCOCC1)c1cc(Br)ccc1Cl | . | . | . | . | . | .
CCC(=O)Nc1ccccc1 | . | . | / | / | . | .
CC(C)c1nnc(NC(=O)Cc2ccccc2[N+](=O)[O-])s1 | + | . | . | . | . | 12
CC1N=C(c2ccccc2)c2cc(Br)ccc2NC1=O (stereo unspecified) | . | . | . | . | ? | .
COc1ccc(OC)c(NC(=O)COC(=O)c2ccc(-n3cnnn3)cc2)c1 | . | . | . | . | . | .
COc1ccccc1-c1nn(Cc2ccccc2)cc1/C=C/C(=O)O | . | . | / | / | . | .
C/C(=N\NC(=O)c1ccccc1)c1c(O)n(C2CCCCC2)c(=O)[nH]c1=O | 67 | . | / | / | . | 41
CCCNS(=O)(=O)c1cccn1-c1ncc(C(F)(F)F)cc1Cl | . | / | . | . | . | .
CCN(CC)c1ccc(N=Cc2c(O)n(CCc3ccc(OC)c(OC)c3)c(=O)[nH]c2=O)cc1 | . | 7.4µM | 2.8µM | ? | 10µM | .
N#Cc1ccc(CSc2nc3c(c(=O)[nH]2)CCC3)cc1 | / | / | . | . | / | /
COc1ccc(-c2nnc(CSc3nc4ccccc4c(=O)n3CC3CCCO3)o2)cc1OC (stereo unspecified) | . | . | . | . | ? | .
O=C(CN1CCC(C(O)(c2ccccc2)c2ccccc2)CC1)Nc1cc(Cl)ccc1Cl | . | ? | ? | 8.2µM | . | .
c1ccc(Oc2ncnc3ccccc23)cc1 | / | / | . | . | / | /
COC(=O)N[C@H](c1ccccc1)C(C(=O)OC)C(=O)OC | / | / | . | / | / | /
COc1ccc2c(C)c(Cl)c(=O)oc2c1 | . | . | . | . | . | .
